Of roughly 7,900 targets only a part is listed; those with a hit were picked by preference. About 0.6% of all pairs of compound and target were hits.
What was measured:
Test in all cases: log2 fold change, soluble protein after heating vs DMSO (PISA); higher = thermal stabilisation; K562 cells, 10 uM, 30 min; active = over 0.2 and 3.5 SD of the protein, either way, in both replicates (recomputed)
[1] = compound: CC1=C(C=C(C=C1)NC(=O)C2=CC(=CC=C2)C(C)(C)C#N)NC3=CC4=C(C=C3)N=CN(C4=O)C
Summary of the method: (§1)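 Values are thermal stability changes relative to control samples and are taken from duplicates. They are stated as log2 fold changes. Before quantification by TMTpro 16plex LC-MS/MS with equalised channel sums, K562 cells at 2×10^6 cells/mL were treated with 10 μM compound for 30 min, heated in aliquots for 3 min across 48°C-58°C, pooled, extracted in PBS with 0.5% NP-40 at 4°C, and centrifuged at 21,000xg for 90 min to give the soluble supernatant.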

[2] = compound: CC1=C(C=C(C=C1)NC(=O)C2=CC(=CC=C2)N(C)C)NC(=O)C3=CC=C(C=C3)O
Summary of the method: as §1

[3] = compound: CC1=CC=C(C=C1)SC2=C3C=C(SC3=CN=C2)C(=O)N
Summary of the method: as §1

[4] = compound: CC1=NC(=CC=C1)C2=C(N=C(N2)C(C)(C)C)C3=CC4=NC=CN=C4C=C3
Summary of the method: as §1

[5] = compound: CCCCN(Cc1ccc(C(=O)NO)cc1)C(=O)Nc1ccccc1 [Nexturastat A]
Summary of the method: as §1

[6] = compound: CCCS(=O)(=O)Nc1ccc(F)c(C(=O)c2c[nH]c3ncc(-c4ccc(Cl)cc4)cc23)c1F [vemurafenib]
Summary of the method: as §1

[7] = compound: CCCS(=O)(=O)Nc1ccc(F)c(C(=O)c2c[nH]c3ncc(Cl)cc23)c1F
Summary of the method: as §1

[8] = compound: CCCc1cc(C)[nH]c(=O)c1CNC(=O)c1cc(-c2ccnc(N3CCN(C)CC3)c2)cc2c1cnn2C(C)C
Summary of the method: as §1

[9] = compound: CCN(CC)Cc1ccc2cc(COC(=O)Nc3ccc(C(=O)NO)cc3)ccc2c1 [givinostat]
Summary of the method: as §1

[10] = compound: CCN(CCCOc1ccc2c(Nc3cc(CC(=O)Nc4cccc(F)c4)[nH]n3)ncnc2c1)CCOP(=O)(O)O [barasertib]
Summary of the method: as §1

[11] = compound: CC[C@@H]1C(=O)N(C)c2cnc(Nc3ccc(C(=O)NC4CCN(C)CC4)cc3OC)nc2N1C1CCCC1
Summary of the method: as §1

[12] = compound: CC[C@@H]1C(=O)N(C)c2cnc(Nc3ccc(C(=O)N[C@H]4CC[C@H](N5CCN(CC6CC6)CC5)CC4)cc3OC)nc2N1C(C)C [volasertib]
Summary of the method: as §1

[13] = compound: CC[C@H](C)N1C=C(C2=C(C=C(C=C21)C3=CN=C(C=C3)N4CCNCC4)C(=O)NCC5=C(C=C(NC5=O)C)C)C
Summary of the method: as §1

[14] = compound: CC[C@H](C)[C@@H](C(=O)N[C@@H]([C@@H](C)O)C(=O)N[C@@H](CC(C)C)C(=O)[C@]1(CO1)C)NC(=O)[C@H]([C@@H](C)CC)N(C)C(=O)C [epoxomicin]
Summary of the method: as §1

[15] = compound: CCn1c(C(=O)N(C2CC2)C2CC2)cc2c3c(ncn3C)c(Nc3cc(C)n(C)n3)nc21
Summary of the method: as §1

[16] = compound: CCn1cc(-c2ccnc3[nH]c(-c4cccc(CN(C)C)c4)cc23)c(-c2ccc(NC(=O)N(C)C)cc2)n1
Summary of the method: as §1

[17] = compound: CN(C)CC(=O)Nc1ccc2[nH]c(=O)c3ccccc3c2c1
Summary of the method: as §1

[18] = compound: CN(CCOC1=CC=C(C=C1)C[C@H]2C(=O)NC(=O)S2)C3=CC=CC=N3 (racemic) [rosiglitazone]
Summary of the method: as §1

[19] = compound: CN1C2=C(C3=C1C(=O)N(N=C3)CC4=CC(=CC=C4)N)SC(=C2)S(=O)C
Summary of the method: as §1

[20] = compound: CN1CCC(CNc2ccc3ncc(-c4cccc(OC(F)(F)F)c4)n3n2)CC1
Summary of the method: as §1

Measured: log2 fold change

USP48 isoform 8 (UniProt Q86UV5)
inactive: [1] 0.128 | [2] -0.094 | [3] -0.054 | [4] 0.119 | [5] -0.006 | [6] 0.162 | [7] 0.142 | [8] 0.103 | [9] 0.144 | [10] 0.14 | [13] 0.144 | [14] -0.058 | [15] -0.03 | [16] -0.047 | [17] 0.195 | [18] 0.064 | [19] -0.013 | [20] -0.459
active: [11] -0.55 | [12] -0.84

TYW1 (UniProt Q9NV66)
inactive: [1] 0.027 | [2] -0.017 | [3] 0.023 | [4] 0.074 | [5] -0.08 | [6] 0.025 | [7] 0.084 | [8] 0.069 | [9] -0.025 | [10] 0.045 | [11] -0.02 | [13] 0.052 | [14] 0.03 | [15] -0.009 | [16] -0.002 | [17] 0.031 | [18] 0.036 | [19] 0.014 | [20] 0.088
active: [12] -0.341

VPS11 (UniProt Q9H270)
inactive: [1] 0.016 | [2] -0.003 | [3] 0.002 | [4] 0.076 | [5] 0.107 | [6] 0.016 | [7] 0.073 | [8] 0.031 | [9] -0.058 | [10] 0.017 | [13] 0.14 | [14] 0.025 | [15] -0.097 | [16] -0.074 | [17] 0.059 | [18] 0.077 | [19] 0.03 | [20] -0.244
active: [11] -0.284 | [12] -0.53

USP9X (UniProt Q93008)
inactive: [1] -0.015 | [2] -0.02 | [3] -0.009 | [4] 0.023 | [5] 0.015 | [6] 0.019 | [7] 0.075 | [8] 0.007 | [9] 0.025 | [10] 0.043 | [11] -0.108 | [13] 0.038 | [14] 0.01 | [15] -0.027 | [16] -0.056 | [17] 0.01 | [18] 0.037 | [19] -0.028 | [20] -0.21
active: [12] -0.382

TSFM (UniProt P43897)
Sequence of UniProt P43897 (P43897 whole entry, looked up): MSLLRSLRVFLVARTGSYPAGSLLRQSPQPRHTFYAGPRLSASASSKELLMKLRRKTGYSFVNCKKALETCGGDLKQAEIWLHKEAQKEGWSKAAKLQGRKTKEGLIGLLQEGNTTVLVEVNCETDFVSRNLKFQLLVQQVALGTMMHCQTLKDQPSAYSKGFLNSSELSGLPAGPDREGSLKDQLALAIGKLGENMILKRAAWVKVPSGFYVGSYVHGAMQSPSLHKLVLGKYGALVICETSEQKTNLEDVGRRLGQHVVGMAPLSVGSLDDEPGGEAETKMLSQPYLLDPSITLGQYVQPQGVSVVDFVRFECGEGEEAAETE
inactive: [1] 0.253 | [2] -0.167 | [3] 0.021 | [4] 0.11 | [5] -0.057 | [6] 0.08 | [7] 0.034 | [8] 0.181 | [9] 0.041 | [10] 0.075 | [11] -0.003 | [12] -0.092 | [13] 0.046 | [14] 0.212 | [15] -0.062 | [16] 0.074 | [17] 0.081 | [18] 0.069 | [19] -0.041 | [20] -0.056

UGGT1 (UniProt Q9NYU2)
Sequence of UniProt Q9NYU2 (Q9NYU2 whole entry, looked up): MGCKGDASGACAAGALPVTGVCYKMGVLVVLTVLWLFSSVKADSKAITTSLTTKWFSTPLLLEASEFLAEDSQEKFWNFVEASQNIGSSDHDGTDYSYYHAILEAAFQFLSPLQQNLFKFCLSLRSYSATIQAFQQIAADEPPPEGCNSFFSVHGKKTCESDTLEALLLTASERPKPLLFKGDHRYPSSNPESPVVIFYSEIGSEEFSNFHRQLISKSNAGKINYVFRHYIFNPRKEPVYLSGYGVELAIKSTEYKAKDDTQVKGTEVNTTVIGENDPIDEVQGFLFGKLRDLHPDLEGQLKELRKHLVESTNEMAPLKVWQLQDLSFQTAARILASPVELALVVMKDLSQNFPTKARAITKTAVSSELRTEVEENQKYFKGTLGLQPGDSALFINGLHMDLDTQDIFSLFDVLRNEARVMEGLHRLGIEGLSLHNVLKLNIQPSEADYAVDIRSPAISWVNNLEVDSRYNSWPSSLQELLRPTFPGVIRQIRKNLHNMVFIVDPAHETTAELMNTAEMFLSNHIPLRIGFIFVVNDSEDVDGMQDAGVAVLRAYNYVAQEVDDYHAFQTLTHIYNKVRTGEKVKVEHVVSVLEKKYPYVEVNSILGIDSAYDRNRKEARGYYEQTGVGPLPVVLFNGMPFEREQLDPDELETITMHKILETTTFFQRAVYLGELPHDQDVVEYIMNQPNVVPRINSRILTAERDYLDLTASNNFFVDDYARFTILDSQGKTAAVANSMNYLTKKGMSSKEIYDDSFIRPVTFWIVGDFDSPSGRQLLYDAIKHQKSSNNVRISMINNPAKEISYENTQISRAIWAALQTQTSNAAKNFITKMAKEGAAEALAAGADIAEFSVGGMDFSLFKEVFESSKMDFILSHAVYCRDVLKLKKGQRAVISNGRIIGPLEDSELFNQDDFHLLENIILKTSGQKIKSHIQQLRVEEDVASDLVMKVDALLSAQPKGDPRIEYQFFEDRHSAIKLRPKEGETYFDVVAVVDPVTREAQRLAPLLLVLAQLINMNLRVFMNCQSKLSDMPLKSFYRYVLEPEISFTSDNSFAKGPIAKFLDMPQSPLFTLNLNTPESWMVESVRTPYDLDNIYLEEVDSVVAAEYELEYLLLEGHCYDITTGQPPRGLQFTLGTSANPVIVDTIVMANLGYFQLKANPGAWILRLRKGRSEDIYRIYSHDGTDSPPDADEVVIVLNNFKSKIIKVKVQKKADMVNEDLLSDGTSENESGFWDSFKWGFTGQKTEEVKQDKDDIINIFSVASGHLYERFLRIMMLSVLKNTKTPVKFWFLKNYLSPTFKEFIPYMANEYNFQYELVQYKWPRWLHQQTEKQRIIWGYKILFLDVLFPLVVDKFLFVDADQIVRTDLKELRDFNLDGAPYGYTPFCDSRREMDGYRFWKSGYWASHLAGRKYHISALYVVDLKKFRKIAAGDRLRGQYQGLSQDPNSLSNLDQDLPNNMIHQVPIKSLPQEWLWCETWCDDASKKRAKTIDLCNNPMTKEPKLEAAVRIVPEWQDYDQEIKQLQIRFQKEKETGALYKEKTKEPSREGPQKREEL
inactive: [1] -0.001 | [2] 0.004 | [3] 0.001 | [4] -0.018 | [5] 0.014 | [6] 0 | [7] 0.003 | [8] 0.024 | [9] 0.02 | [10] 0 | [11] -0.01 | [12] -0.058 | [13] 0.03 | [14] -0.006 | [15] 0.019 | [16] 0.002 | [17] -0.024 | [18] -0.004 | [19] 0.008 | [20] 0.049

TXN2 (UniProt Q99757)
Sequence of UniProt Q99757 (Q99757 whole entry, looked up): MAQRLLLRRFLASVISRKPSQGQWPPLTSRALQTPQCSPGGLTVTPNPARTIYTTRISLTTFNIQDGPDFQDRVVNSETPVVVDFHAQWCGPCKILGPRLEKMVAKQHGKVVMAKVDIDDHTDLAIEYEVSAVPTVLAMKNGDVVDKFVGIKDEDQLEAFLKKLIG
inactive: [1] -0.05 | [2] -0.018 | [3] -0.009 | [4] 0.036 | [5] 0.093 | [6] 0.006 | [7] -0.048 | [8] 0.095 | [9] -0.046 | [10] 0.009 | [11] -0.037 | [12] 0.051 | [13] -0.029 | [14] 0.082 | [15] -0.038 | [16] -0.089 | [17] -0.096 | [18] -0.027 | [19] 0.03 | [20] 0.083

TPM2 (UniProt P07951)
Sequence of UniProt P07951 (P07951 whole entry, looked up): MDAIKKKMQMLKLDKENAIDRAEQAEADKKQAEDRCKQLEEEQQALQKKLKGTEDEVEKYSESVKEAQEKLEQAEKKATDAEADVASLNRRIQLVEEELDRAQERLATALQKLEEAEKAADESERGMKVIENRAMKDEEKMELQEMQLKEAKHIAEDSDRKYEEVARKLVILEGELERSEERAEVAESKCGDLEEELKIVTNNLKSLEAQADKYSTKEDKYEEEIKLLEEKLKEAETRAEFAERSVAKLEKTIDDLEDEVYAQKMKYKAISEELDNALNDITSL
inactive: [1] 0.048 | [2] -0.019 | [3] -0.047 | [4] 0.212 | [5] -0.138 | [6] 0.03 | [7] 0.001 | [8] 0.405 | [9] -0.011 | [10] 0.04 | [11] -0.07 | [12] 0.173 | [13] 0.069 | [14] 0.287 | [15] 0.023 | [16] -0.04 | [17] -0.057 | [18] -0.024 | [19] -0.023 | [20] 0.118

VAMP7 (UniProt P51809)
Sequence of UniProt P51809 (P51809 whole entry, looked up): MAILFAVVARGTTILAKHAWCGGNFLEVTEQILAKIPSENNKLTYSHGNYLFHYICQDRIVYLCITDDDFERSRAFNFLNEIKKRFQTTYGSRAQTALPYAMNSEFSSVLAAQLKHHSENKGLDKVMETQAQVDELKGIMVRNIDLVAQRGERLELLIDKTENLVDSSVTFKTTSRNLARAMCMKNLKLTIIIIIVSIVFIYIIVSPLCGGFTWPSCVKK
inactive: [1] -0.014 | [2] 0.011 | [3] 0.053 | [4] 0.005 | [5] -0.069 | [6] 0.022 | [7] -0.01 | [8] -0.016 | [9] 0.011 | [10] 0.017 | [11] -0.057 | [12] -0.019 | [13] 0.009 | [14] 0.045 | [15] 0.012 | [16] -0.026 | [17] 0.014 | [18] -0.022 | [19] -0.07 | [20] -0.181

VPS41 (UniProt P49754)
Sequence of UniProt P49754 (P49754 whole entry, looked up): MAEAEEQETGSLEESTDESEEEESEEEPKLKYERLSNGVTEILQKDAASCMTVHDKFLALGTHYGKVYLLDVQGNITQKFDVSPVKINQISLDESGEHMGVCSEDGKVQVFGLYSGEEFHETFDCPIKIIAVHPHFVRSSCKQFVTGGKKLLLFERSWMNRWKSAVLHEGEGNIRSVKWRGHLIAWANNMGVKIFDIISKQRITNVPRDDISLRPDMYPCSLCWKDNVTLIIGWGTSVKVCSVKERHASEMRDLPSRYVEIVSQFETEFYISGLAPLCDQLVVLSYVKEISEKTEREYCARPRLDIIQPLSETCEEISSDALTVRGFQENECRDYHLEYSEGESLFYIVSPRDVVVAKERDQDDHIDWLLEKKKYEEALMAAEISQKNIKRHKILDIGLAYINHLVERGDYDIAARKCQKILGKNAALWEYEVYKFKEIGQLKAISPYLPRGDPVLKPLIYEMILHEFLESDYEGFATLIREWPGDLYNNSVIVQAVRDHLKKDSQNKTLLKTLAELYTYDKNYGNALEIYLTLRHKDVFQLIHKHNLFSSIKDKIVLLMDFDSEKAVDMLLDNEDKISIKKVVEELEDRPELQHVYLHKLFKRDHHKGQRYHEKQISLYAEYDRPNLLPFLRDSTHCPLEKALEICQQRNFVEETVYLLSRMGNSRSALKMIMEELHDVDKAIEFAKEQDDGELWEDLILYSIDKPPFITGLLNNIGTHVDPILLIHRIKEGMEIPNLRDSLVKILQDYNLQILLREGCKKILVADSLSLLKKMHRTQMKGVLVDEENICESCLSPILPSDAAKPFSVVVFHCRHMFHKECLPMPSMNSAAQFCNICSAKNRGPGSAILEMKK
inactive: [1] 0.015 | [2] 0.003 | [3] 0.004 | [4] -0.028 | [5] 0.108 | [6] -0.051 | [7] 0.025 | [8] -0.03 | [9] -0.013 | [10] -0.02 | [11] -0.214 | [12] -0.309 | [13] 0.02 | [14] -0.038 | [15] -0.005 | [16] -0.106 | [17] -0.004 | [18] 0.066 | [19] 0.054
active: [20] -0.25

VPS51 (UniProt Q9UID3)
Sequence of UniProt Q9UID3 (Q9UID3 whole entry, looked up): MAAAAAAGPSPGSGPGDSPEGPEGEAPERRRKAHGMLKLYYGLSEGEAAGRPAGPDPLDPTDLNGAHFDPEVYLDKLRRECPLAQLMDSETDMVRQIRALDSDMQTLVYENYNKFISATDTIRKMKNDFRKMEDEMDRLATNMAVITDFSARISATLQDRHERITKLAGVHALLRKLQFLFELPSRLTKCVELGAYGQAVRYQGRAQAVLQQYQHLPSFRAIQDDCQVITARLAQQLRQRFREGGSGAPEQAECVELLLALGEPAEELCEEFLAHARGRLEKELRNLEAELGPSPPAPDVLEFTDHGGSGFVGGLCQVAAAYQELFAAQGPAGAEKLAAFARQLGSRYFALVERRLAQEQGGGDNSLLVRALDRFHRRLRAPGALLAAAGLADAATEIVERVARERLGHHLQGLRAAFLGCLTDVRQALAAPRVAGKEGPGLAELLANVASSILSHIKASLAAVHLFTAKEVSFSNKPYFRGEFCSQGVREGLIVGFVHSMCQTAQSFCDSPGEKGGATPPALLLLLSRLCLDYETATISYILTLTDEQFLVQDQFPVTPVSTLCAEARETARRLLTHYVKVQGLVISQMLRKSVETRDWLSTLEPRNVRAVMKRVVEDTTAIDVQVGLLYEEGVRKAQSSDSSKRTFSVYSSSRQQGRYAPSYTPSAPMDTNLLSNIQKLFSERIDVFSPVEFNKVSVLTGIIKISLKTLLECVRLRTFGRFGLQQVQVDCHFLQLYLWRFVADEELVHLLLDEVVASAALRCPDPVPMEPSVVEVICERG
inactive: [1] 0 | [2] -0.031 | [3] -0.045 | [4] 0.017 | [5] 0.032 | [6] 0.034 | [7] 0.021 | [8] 0.032 | [9] 0.071 | [10] 0.059 | [11] -0.028 | [13] -0.036 | [14] -0.015 | [15] -0.033 | [16] 0.003 | [17] 0.032 | [18] 0.016 | [19] 0.094 | [20] -0.135
active: [12] -0.335

TMEM41A (UniProt Q96HV5)
Sequence of UniProt Q96HV5 (Q96HV5 whole entry, looked up): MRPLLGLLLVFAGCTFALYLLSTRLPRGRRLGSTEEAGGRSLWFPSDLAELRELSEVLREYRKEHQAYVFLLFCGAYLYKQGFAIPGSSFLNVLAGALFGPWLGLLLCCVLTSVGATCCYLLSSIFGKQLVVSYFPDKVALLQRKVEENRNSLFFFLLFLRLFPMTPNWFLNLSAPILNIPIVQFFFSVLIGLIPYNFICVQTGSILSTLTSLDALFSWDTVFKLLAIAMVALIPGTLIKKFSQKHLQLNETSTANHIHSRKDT
inactive: [1] 0.039 | [2] 0.093 | [3] 0.002 | [4] 0.014 | [5] -0.138 | [6] -0.163 | [7] -0.101 | [8] -0.021 | [9] -0.043 | [10] 0.001 | [11] 0.036 | [12] 0.035 | [13] -0.05 | [14] -0.055 | [15] 0.021 | [16] 0.165 | [17] -0.049 | [18] -0.002 | [19] 0 | [20] 0.01

VPS52 (UniProt Q8N1B4)
active: [12] -0.383
inactive: [1] -0.071 | [2] -0.001 | [3] -0.009 | [4] 0.005 | [5] 0.079 | [6] 0.023 | [7] 0.006 | [8] 0.048 | [9] -0.004 | [10] 0.054 | [11] -0.107 | [13] 0.153 | [14] 0.092 | [15] 0.012 | [16] 0.006 | [17] -0.021 | [18] 0.094 | [19] 0.037 | [20] -0.027

USO1 isoform 2 (UniProt O60763)
inactive: [1] 0.009 | [2] -0.013 | [3] 0.02 | [4] 0.038 | [5] -0.029 | [6] 0.063 | [7] 0.062 | [8] -0.018 | [9] 0 | [10] 0.031 | [11] -0.108 | [13] 0.025 | [14] 0.043 | [15] 0.001 | [16] -0.018 | [17] 0.015 | [18] 0.044 | [19] -0.059 | [20] -0.111
active: [12] -0.254

TMEM161B (UniProt Q8NDZ6)
Sequence of UniProt Q8NDZ6 (Q8NDZ6 whole entry, looked up): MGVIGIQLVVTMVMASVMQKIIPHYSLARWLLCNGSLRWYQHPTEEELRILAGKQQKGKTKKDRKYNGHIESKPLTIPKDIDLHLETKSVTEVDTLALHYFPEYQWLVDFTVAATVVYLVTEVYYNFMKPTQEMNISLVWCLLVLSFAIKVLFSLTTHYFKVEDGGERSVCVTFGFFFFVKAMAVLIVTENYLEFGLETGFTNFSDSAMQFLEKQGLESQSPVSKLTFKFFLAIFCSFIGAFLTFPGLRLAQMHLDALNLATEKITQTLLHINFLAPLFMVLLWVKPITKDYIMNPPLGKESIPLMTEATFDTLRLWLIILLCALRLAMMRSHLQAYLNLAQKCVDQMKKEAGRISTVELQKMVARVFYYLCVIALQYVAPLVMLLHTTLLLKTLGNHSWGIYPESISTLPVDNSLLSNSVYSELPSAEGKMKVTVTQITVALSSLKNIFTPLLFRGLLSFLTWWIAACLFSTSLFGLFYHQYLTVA
inactive: [1] 0.003 | [2] -0.012 | [3] 0.026 | [4] 0.008 | [5] -0.063 | [6] 0.079 | [7] 0.053 | [8] 0.012 | [9] 0.032 | [10] -0.037 | [11] -0.028 | [12] -0.038 | [13] 0.062 | [14] 0.058 | [15] 0.01 | [16] 0.02 | [17] 0.079 | [18] 0.028 | [19] -0.068 | [20] -0.186

VPS33B (UniProt Q9H267)
inactive: [1] -0.05 | [2] -0.037 | [3] -0.015 | [4] -0.02 | [5] 0.032 | [6] 0.087 | [7] 0.069 | [8] 0.111 | [9] 0.029 | [10] 0.088 | [11] -0.129 | [12] -0.378 | [14] 0.022 | [15] -0.065 | [16] -0.039 | [17] 0.048 | [18] 0.073 | [19] 0.091 | [20] -0.218
active: [13] 0.284

— the supplement of paper PMC10849652
